DT40 TDP1 no CPT = qHTS for Inhibitors of human tyrosyl-DNA phosphodiesterase 1 (TDP1): qHTS in cells in absence of CPT; DT40 Tdp1-/- hTDP1 cells, no CPT, ATP luminescence, 48 h; Potency, µM (series often up to 46.2 µM), for the others: at the highest dose activity change, negative = growth inhibition, hits mostly inhibitors; 420,000 compounds, 15% hits; note: nearly all actives have a fitted effect of over 55% in size
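Camptothecin absent (DMSO only). Human TDP1-complemented DT40 knockout cells, 400 cells/well, 37 °C for minimum 48 hr; ATP measured via CellTiter-Glo, 30 min dark incubation, luminescence.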
Gal4-VP16 FLuc = counter-screen for ROR gamma inhibitors: Gal4-VP16 reporter; 310,000 compounds, 3.5% hits; Potency, µM (top dose mostly 53.6 µM), inactives show at the highest dose activity, negative = inhibition, most hits filed as inhibitors; Drosophila S2 Gal4-VP16 UAS-luciferase, luminescence, 20 h;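 note: Gal4-VP16 expression switched on by copper sulfate through the metallothionein promoter; nearly all actives have a fitted effect of over 50% in size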
ALOX12 inh = inhibitors of human 12S-lipoxygenase ALOX12 | P18054 | purified 12hLO, xylenol orange hydroperoxide absorbance | Potency, µM (top dose mostly 108 µM), for inactives: top-dose activity change, negative = inhibition, hits mostly inhibitors | 580,000 compounds, 1.1% hits | AID 1671190
Target sequence (P18054 whole entry, looked up): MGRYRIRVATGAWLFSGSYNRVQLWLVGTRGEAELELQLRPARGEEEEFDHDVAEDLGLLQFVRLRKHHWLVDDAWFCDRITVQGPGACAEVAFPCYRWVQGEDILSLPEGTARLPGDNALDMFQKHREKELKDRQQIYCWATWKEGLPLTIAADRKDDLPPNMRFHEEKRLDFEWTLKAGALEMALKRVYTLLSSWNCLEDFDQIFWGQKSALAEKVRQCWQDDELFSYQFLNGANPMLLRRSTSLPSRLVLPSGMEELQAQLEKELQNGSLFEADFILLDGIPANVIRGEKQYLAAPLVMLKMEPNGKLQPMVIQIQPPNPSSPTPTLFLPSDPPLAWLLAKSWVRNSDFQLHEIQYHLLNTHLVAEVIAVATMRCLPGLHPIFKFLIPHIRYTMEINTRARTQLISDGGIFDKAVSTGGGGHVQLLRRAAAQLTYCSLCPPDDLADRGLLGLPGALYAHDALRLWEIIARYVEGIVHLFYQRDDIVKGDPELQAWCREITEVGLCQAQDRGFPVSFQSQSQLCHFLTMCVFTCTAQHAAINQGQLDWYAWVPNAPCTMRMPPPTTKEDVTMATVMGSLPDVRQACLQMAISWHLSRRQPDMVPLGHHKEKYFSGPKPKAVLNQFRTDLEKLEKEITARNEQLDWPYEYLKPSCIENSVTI
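Purified human 12hLO at 150 nM in 25 mM Hepes, 0.01% Triton X-100, pH 7.0, preincubated 15 min at room temperature with compound. Reaction started with 40 uM arachidonic acid, 30 min at room temperature. Hydroperoxide measured by Fe-xylenol orange, 573/405 nm absorbance ratio.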
RORg inh = blocks mouse ROR gamma transcriptional activity. P51450. Drosophila S2 Gal4-RORgamma UAS-luciferase reporter, 20 h. Potency, µM (doses to about 53.6 µM), without a hit: at the highest dose activity change, negative = inhibition, actives largely listed as inhibitors. 310,000 compounds, 5.4% hits. AID 2551; note: nearly all actives have a fitted effect of over 60% in size
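Stable Schneider cell line, Gal4 DNA-binding domain fused to ROR gamma, UAS-luciferase. Cmpd 1 hr RT → CuSO4 700 uM final → 20 hr RT → luciferase reagent 10 min → luminescence.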
ELG1 DNA repair = inhibitors of ELG1-dependent DNA repair in HEK293T cells; 330,000 compounds, 2.3% hits; HEK293T ELG1-luciferase reporter, luminescence, 16 h; DNA damage induced by 5-fluorouridine; Potency, µM (top dose mostly 46.1 µM), for the others: at the highest dose activity change, negative = inhibition, most hits filed as inhibitors; note: nearly all actives have a fitted effect of over 55% in size
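Reporter activity after DNA damage by 5-fluorouridine is monitored. Compound-treated cells incubate 16 hr at 37 °C, then ONE-Glo is added for 30 min before luminescence reading.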
TDP1 cell CPT = DT40-hTDP1 cell growth loss with CPT; chicken DT40 Tdp1-/-;hTDP1 cells + 20 nM CPT, ATP luminescence, 48 h; 420,000 compounds, 12% hits; Potency, µM (series often up to 46.2 µM), without a hit: at the top dose activity change, negative = growth inhibition, usual class: inhibitors; note: nearly all actives have a fitted effect of over 55% in size
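Cell growth measured by CellTiter-Glo luminescence after a minimum 48 h, 37 C compound exposure with 20 nM CPT in Tdp1-knockout DT40 cells stably expressing hTDP1, seeded 400/well; qHTS titration format.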
* hit, by the source's call; ? = inconclusive; · = not tested or not shown; [ ] = remark or other dose. A selection: hits, their analogues and other compounds. The true share with any hit is near 15%. Calls come from the whole dose curve; as a rule, active = well fitted curve in the direction sought with a large enough effect; inconclusive = small, poorly fitted or top-dose-only effect, or another doubt; inactive = no such curve, though single readings can be large; an effect the other way counts as inactive or inconclusive. % is set by controls: 0 for no effect and ±100 for the full control effect; potency is the fitted concentration of half-maximal effect.

SMILES	DT40 TDP1 no CPT	Gal4-VP16 FLuc	ALOX12 inh	RORg inh	ELG1 DNA repair	TDP1 cell CPT
CCc1ccc(NC(=O)CCCn2nc(CC)n3c(cc4occc43)c2=O)cc1	-20.7%	-5.4%	4.3%	26.2%	-4.2%	?
Nc1nc(N)nc(-c2cc(F)ccc2O)n1	?	·	3.6%	·	-14.2%	?
O=c1[nH]ccn1C1CCN(Cc2ccc(OC(F)(F)F)cc2)CC1	·	·	16.4%[176 µM]	·	·	·
S=C(N/N=C/c1ccc(Cl)cc1)N1CCOCC1	0.0184µM*	1.78µM*	?	0.355µM*	?	0.0092µM*
COc1ccc(-c2noc(N3CCCC(C(=O)Nc4cc(F)ccc4F)C3)n2)cc1 (stereo not given)	18.4µM*	?	11.9%	30.1%	-2.8%	?
COc1ccc(C2(CNC(=O)c3cc([N+](=O)[O-])cc([N+](=O)[O-])c3)CCCC2)cc1OC	16.4µM*	11.5%	-7.9%	?	?	20.6µM*
CC(C)NC(=S)N/N=C/c1ccccc1[N+](=O)[O-]	?	5.62µM*	-0.1%	1.78µM*	-16.5%	4.6%
CC(C)C/C(O)=C/c1nc2cc(Cl)ccc2oc1=O	?	5.6%	?	3.0%	2.9%	?
O=S1(=O)N=C(N/N=C/c2cccs2)c2ccccc21	?	0.501µM*	48.7%	0.891µM*	3.6%	-5.9%
NC(=O)CN1CCCC(c2nc(-c3cn4ccccc4n3)no2)C1 (stereo not given)	·	·	27.1%	·	·	·
COc1cc(OC)c(C(=O)Nc2nc(C)c(C(=O)N(C)C)s2)cc1OC	·	·	-8.7%	·	·	·
Cc1cc(C)c(C)c(S(=O)(=O)N2CCN(C(C)c3nc4ccccc4c(=O)[nH]3)CC2)c1C (stereo not given)	·	·	-4.2%	·	·	·
COC(=O)[C@]12CCCCC=C1N(Cc1ccc3c(c1)OCO3)C(=O)[C@H](CC(=O)NCc1ccccc1)C2	?	·	-36.1%	·	·	?
O=C(c1ccco1)N1CCN(C(=O)C2CCN(C(=O)c3cccs3)CC2)CC1	·	·	-0.6%	·	·	·
CCOC(=O)CN=C1CC(C)(C)CC2=C1Sc1ncnc(N(C)C)c1N2	23.1µM*	?	?	11.2µM*	?	13µM*
Cc1c2cnccc2c(C)c2c1c1ccccc1n2CCOC(=O)c1ccccc1	11.2µM*	·	·	·	·	?
CCc1ccc(C(O)c2ncc(-c3cccc(OC)c3)[nH]2)cc1 (stereo not given)	9.2µM*	·	·	·	·	?
Cc1ccc(C(=O)C(C)Oc2cccc(NC(=O)c3ccco3)c2)cc1 (stereo not given)	25.9µM*	-6.9%	0.0%	?	?	?
O=C(OCc1ccccc1)c1ccc2nccnc2c1	·	·	31.4%	·	·	·
COc1ccccc1CN1CCc2nc(C(=O)Nc3cccc(C(F)(F)F)c3)oc2CC1	·	·	-18.8%	·	·	·
COc1cc(-c2nnc(CSc3nc4ccccc4s3)o2)cc(OC)c1OC	·	-3.7%	·	2.9%	11.6µM*	·
COc1ccc(-c2ccc(C(=O)Nc3cc(OC)c(OC)c(OC)c3)c3occc23)c(C)c1	23.1µM*	·	?	·	·	6.51µM*
NNC(=S)NC1CCCCCCCCCCC1	8.2µM*	2.82µM*	?	0.282µM*	?	?
O=C(c1cc(-c2ccncc2)nc2ccccc12)N1CCOCC1	-19.0%	·	14.3%	·	?	0.5%
O=C1/C(=C/c2cccc([N+](=O)[O-])c2)CCOc2ccc(F)cc21	·	·	-15.3%	·	·	·
SMILES	DT40 TDP1 no CPT	Gal4-VP16 FLuc	ALOX12 inh	RORg inh	ELG1 DNA repair	TDP1 cell CPT
O=C(C1CC(=O)N(c2ccc3c(c2)OCCO3)C1)N1CCN(c2ccccc2O)CC1 (stereo not given)	?	-3.0%	462.7%	-3.4%	-3.3%	20.6µM*
CC(=O)N1CCCc2cc(S(=O)(=O)NCc3ccc(N(C)C)cc3)ccc21	20.6µM*	·	-2.6%	·	·	?
CCC1(C)Cc2ccccc2-c2nc(SCC(N)=O)[nH]c(=O)c21 (stereo not given)	18.9%	-17.0%	0.0%	23.6%	-8.3%	-7.3%
Cc1cc(OC(C)C(=O)N2CCC(c3nc4ccccc4o3)CC2)ccc1Cl (stereo not given)	14.6µM*	·	0.0%	·	·	23.1µM*
Cc1ccc(C)c(Nc2cc(C(=O)NCCCN(C)C3CCCCC3)c3ccccc3n2)c1	14.6µM*	·	?	·	·	?
COCCNc1nc2c(S(=O)(=O)c3ccccc3)nnn2c2ccc(Cl)cc12	?	·	-8.4%	·	·	-22.6%
CCN(Cc1ccccc1)C(=O)CSc1nc(C2CC2)nc2ccccc12	·	·	8.3%	·	·	·
CNCCO	·	·	-3.4%	·	·	·
CCc1ccc2ncc3c(-c4ccccc4)nn(-c4ccccc4)c3c2c1	13µM*	·	-5.0%	·	·	?
O=C(CN1CCN(c2ccccc2)CC1)Nc1ccccc1Cl	-4.4%	22.6%	-2.5%	20.5%	-18.4%	?
CCN(CC)c1nc2c(-c3cccc(Br)c3)nnn2c2ccccc12	-22.0%	·	-13.7%	·	·	-1.7%
CCN1CCN(Cc2ccc(NC(=O)c3ccc(C)c(NC(=O)C[C@@H]4NC(=O)[C@H](Cc5ccccc5)NC4=O)c3)cc2C(F)(F)F)CC1	0.0%	-2.3%	45.0%	7.8%	11.9%	4.6%
Cc1ccc(-c2ccc(=O)n(C(C)C(=O)Nc3ccccc3C)n2)cc1 (stereo not given)	·	·	-7.2%	·	·	·
O=C(CSc1ncc(-c2ccc(F)cc2)n1Cc1ccco1)Nc1ccc2c(c1)OCO2	?	17.6%	33.0%	19.5%	·	29.1µM*
Cc1ccc(-c2nc3ccccn3c2Nc2ccccc2C)s1	20.6µM*	·	-13.0%	·	·	?

Bioassay records as filed in PubChem BioAssay.
